# Experimental data from the supplement of paper PMC8728848.
# This is one part of a sample in which the strongest signals are shown more often than they occur.
# B1: PX14375A-pdi-503-28-503 (Parabacteroides distasonis) (protein)
# chain: PLGSPEAGDISEERQAFLRLTAVYSVMKDFRYTWSMQCFGDVLSNDATYSGSSNDAQTFTLLENYQYQADHTEILNKYRYSYQCINKANLFIRDMEMADDALFSKYDKEQMIGEAKFIRAYTYFELVKTFGGVPCYTGVLDLDHERLGRASVEEIYSVIEQDLNDAVSVLPKKSEVANYESSYAGRITKGAAIAMQTRIYLYEKKYDEVKKAFEKFQNECGGEYSLVAPEDYTWQFSLDGEHCSSSILEVNMYNSSTQSSYNVNNGNRHVLMSMPRNMTIGFGCAQPTQALADAYDAEGDVIRKKTTLLSTEEAIEIETAAKGDVAPVTDDRTGWYNRKLYLAPGQREENRGNNQPTNLRLIRLAEVYLNYAEACYFSGDIANAQKYLNEVRSHVNLAPKNHTGSQLFEDIMNERHLEFGMEGFRFFDVVRVGWGEKVFNGTKKAEFGAKTPFSAGAEVLPIPQTEIDISDGLITN
# What was measured:
# Assay in all cases: glycan array binding signal (z-score within array); higher = stronger binding
# Conditions in all cases: glycan notation: IUPAC condensed, linker removed
# Glc(a1-6)Glc(a1-6)Glc = molecular target: Glc(a1-6)Glc(a1-6)Glc
# How it was run: (§1)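 The binding signal is a Z-score computed within each array. Data were drawn from 3228 arrays in the Consortium for Functional Glycomics database, restricted to those with a known protein sequence. Scores were averaged over arrays of the same protein sequence at different concentrations or buffers, and over linkers, and negative values can be taken as non-binding.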
# [1] = molecular target: GlcNAc(a1-4)Gal(b1-4)GalNAc
# How it was run: as §1
# [2] = molecular target: GlcNAc(b1-2)[GlcNAc(b1-6)]Man(a1-6)[GlcNAc(b1-4)][GlcNAc(b1-2)Man(a1-3)]Man(b1-4)GlcNAc(b1-4)GlcNAc
# How it was run: as §1
# [3] = molecular target: GlcNAc(b1-3)Gal(b1-4)GlcNAc(b1-3)Gal(b1-4)GlcNAc(b1-2)Man(a1-3)[GlcNAc(b1-3)Gal(b1-4)GlcNAc(b1-3)Gal(b1-4)GlcNAc(b1-2)Man(a1-6)]Man(b1-4)GlcNAc(b1-4)GlcNAc
# How it was run: as §1
# [4] = molecular target: GlcNAc(b1-3)Gal(b1-4)GlcNAc(b1-3)Gal(b1-4)GlcNAc(b1-3)Gal(b1-4)GlcNAc(b1-2)[GlcNAc(b1-3)Gal(b1-4)GlcNAc(b1-3)Gal(b1-4)GlcNAc(b1-3)Gal(b1-4)GlcNAc(b1-6)]Man(a1-6)[GlcNAc(b1-3)Gal(b1-4)GlcNAc(b1-3)Gal(b1-4)GlcNAc(b1-3)Gal(b1-4)GlcNAc(b1-2)Man(a1-3)]Man(b1-4)GlcNAc(b1-4)[Fuc(a1-6)]GlcNAc
# How it was run: as §1
# [5] = molecular target: GlcNAc(b1-4)[GlcNAc(b1-6)]GalNAc
# How it was run: as §1
# Kdn(a2-3)Gal(b1-3)GlcNAc = molecular target: Kdn(a2-3)Gal(b1-3)GlcNAc
# How it was run: as §1
# [6] = molecular target: Man(a1-2)Man(a1-3)[Man(a1-2)Man(a1-6)]Man(a1-6)[Man(a1-2)Man(a1-2)Man(a1-3)]Man
# How it was run: as §1
# [7] = molecular target: Man(a1-2)Man(a1-6)[Man(a1-3)]Man(a1-6)[Man(a1-2)Man(a1-2)Man(a1-3)]Man
# How it was run: as §1
# [8] = molecular target: Neu5Ac(a2-3)Gal(b1-4)GlcNAc(b1-3)Gal(b1-3)GlcNAc
# How it was run: as §1
# [9] = molecular target: Neu5Ac(a2-3)Gal(b1-4)GlcNAc(b1-3)Gal(b1-4)GlcNAc
# How it was run: as §1
# [10] = molecular target: Neu5Ac(a2-3)Gal(b1-4)GlcNAc(b1-3)Gal(b1-4)GlcNAc(b1-3)GalNAc
# How it was run: as §1
# Neu5Ac(a2-3)GalNAc = molecular target: Neu5Ac(a2-3)GalNAc
# How it was run: as §1
# [11] = molecular target: Neu5Ac(a2-3)[GalNAc(b1-4)]Gal(b1-4)GlcNAc(b1-3)GalNAc
# How it was run: as §1
# [12] = molecular target: Neu5Ac(a2-3)[Neu5Ac(a2-6)]GalNAc
# How it was run: as §1
# Neu5Ac(a2-6)Gal(b1-4)Glc = molecular target: Neu5Ac(a2-6)Gal(b1-4)Glc
# How it was run: as §1
# [13] = molecular target: Neu5Ac(a2-6)Gal(b1-4)GlcNAc(b1-2)Man(a1-6)Man(b1-4)GlcNAc(b1-4)GlcNAc
# How it was run: as §1
# [14] = molecular target: Neu5Ac(a2-6)Gal(b1-4)GlcNAc(b1-2)Man(a1-6)[Gal(b1-4)GlcNAc(b1-2)Man(a1-3)]Man(b1-4)GlcNAc(b1-4)GlcNAc
# How it was run: as §1
# [15] = molecular target: Neu5Ac(a2-6)Gal(b1-4)GlcNAc(b1-3)Gal(b1-4)GlcNAc(b1-2)Man(a1-3)[Neu5Ac(a2-6)Gal(b1-4)GlcNAc(b1-3)Gal(b1-4)GlcNAc(b1-2)Man(a1-6)]GalNAc
# How it was run: as §1
# [16] = molecular target: Neu5Ac(a2-6)Gal(b1-4)GlcNAc(b1-3)Gal(b1-4)GlcNAc(b1-3)Gal(b1-4)GlcNAc
# How it was run: as §1
# [17] = molecular target: Neu5Ac(a2-6)Gal(b1-4)GlcNAc(b1-3)Gal(b1-4)GlcNAc(b1-3)Gal(b1-4)GlcNAc(b1-2)Man(a1-3)[Neu5Ac(a2-6)Gal(b1-4)GlcNAc(b1-3)Gal(b1-4)GlcNAc(b1-3)Gal(b1-4)GlcNAc(b1-2)Man(a1-6)]GalNAc
# How it was run: as §1
# [18] = molecular target: Neu5Ac(a2-6)Gal(b1-4)GlcNAc(b1-3)Gal(b1-4)GlcNAc(b1-6)[Gal(b1-3)]GalNAc
# How it was run: as §1
# [19] = molecular target: Neu5Ac(a2-8)Neu5Ac(a2-3)Gal(b1-3)GalNAc(b1-4)[Neu5Ac(a2-3)]Gal(b1-4)Glc
# How it was run: as §1
# [20] = molecular target: Neu5Ac(a2-8)Neu5Ac(a2-8)Neu5Ac
# How it was run: as §1
# [21] = molecular target: Neu5Ac(a2-8)Neu5Gc(a2-3)Gal(b1-4)GlcNAc
# How it was run: as §1
# [22] = molecular target: Neu5Gc(a2-8)Neu5Gc(a2-3)Gal(b1-4)GlcNAc
# How it was run: as §1
# [23] = molecular target: Neu5Gc(a2-8)Neu5Gc(a2-3)Gal(b1-4)GlcNAc(b1-3)Gal(b1-4)GlcNAc
# How it was run: as §1
binder,measurement,setting,value
B1,glycan array binding signal (z-score),Glc(a1-6)Glc(a1-6)Glc,-0.184
same,glycan array binding signal (z-score),[1],0.594
same,glycan array binding signal (z-score),[2],-0.508
same,glycan array binding signal (z-score),[3],1.59
same,glycan array binding signal (z-score),[4],0.489
same,glycan array binding signal (z-score),[5],2.82
same,glycan array binding signal (z-score),Kdn(a2-3)Gal(b1-3)GlcNAc,-0.519
same,glycan array binding signal (z-score),[6],1.42
same,glycan array binding signal (z-score),[7],-0.437
same,glycan array binding signal (z-score),[8],-0.225
same,glycan array binding signal (z-score),[9],0.104
same,glycan array binding signal (z-score),[10],-0.442
same,glycan array binding signal (z-score),Neu5Ac(a2-3)GalNAc,-0.004
same,glycan array binding signal (z-score),[11],-1.13
same,glycan array binding signal (z-score),[12],0.006
same,glycan array binding signal (z-score),Neu5Ac(a2-6)Gal(b1-4)Glc,-0.412
same,glycan array binding signal (z-score),[13],-0.882
same,glycan array binding signal (z-score),[14],-0.819
same,glycan array binding signal (z-score),[15],0.642
same,glycan array binding signal (z-score),[16],0.319
same,glycan array binding signal (z-score),[17],1.64
same,glycan array binding signal (z-score),[18],-0.493
same,glycan array binding signal (z-score),[19],-0.127
same,glycan array binding signal (z-score),[20],-0.278
same,glycan array binding signal (z-score),[21],13.2
same,glycan array binding signal (z-score),[22],-0.736
same,glycan array binding signal (z-score),[23],-0.755
